# Several values for one entry are separate records, joined by “and”; a condition that tells them apart may be missing. Identical values can stand only once. About 2,000 (36%) of roughly 5,500 compounds were called active. Another 18% or so got no clear call; they are omitted. The list shows a part of the results. Values without a mark were called inactive. Rule as the data show it: active = normalized growth mostly below about 0.91 (no sharp cut-off); inconclusive = no clear call, values can overlap the other calls; inactive = mostly above about 0.92.
# Assay: chemical genetic growth profiling, strain panel (AID 1159580);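 also: tested at 20 µM; growth read once vehicle control cultures reached saturation at 30 °C; 1 = growth at the plate median or of vehicle wells; lower values mean less growth of the strain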
# Conditions: S. cerevisiae deletion strains, growth OD
smiles,measurement,setting,value
C[C@@H]1CC[C@@]23CCC4(C)[C@@](C=CC5[C@@]6(C)CC[C@H](O)C(C)(C)C6CC[C@]54C)(OC2=O)C3[C@H]1C (some centres not stated),normalized growth,"locus YAL021C, strain ccr4, hits give low values",0.999
same,normalized growth,"locus YAL026C, strain drs2, hits give low values",1.01
same,normalized growth,"locus YAL030W, strain snc1, hits give low values",1
same,normalized growth,"locus YBL061C, strain skt5, hits give low values",1.06
same,normalized growth,"locus YBR009C, strain hhf1, hits give low values",1
same,normalized growth,"locus YBR021W, strain FUR4, hits give low values",0.999
same,normalized growth,"locus YBR023C, strain chs3, hits give low values",1.02
same,normalized growth,"locus YBR171W, strain sec66, hits give low values",1
same,normalized growth,"locus YBR229C, strain ROT2, hits give low values",1
same,normalized growth,"locus YBR231C, strain swc5, hits give low values",1.09
same,normalized growth,"locus YBR279W, strain paf1, hits give low values",1.09 [resistant] (active)
same,normalized growth,"locus YCL011C, strain gbp2, hits give low values",1
same,normalized growth,"locus YCL016C, strain dcc1, hits give low values",1.08
same,normalized growth,"locus YCL029C, strain bik1, hits give low values",1.02
same,normalized growth,"locus YCL061C, strain MRC1, hits give low values",0.991
same,normalized growth,"locus YCL069W, strain vba3, hits give low values",1.01
same,normalized growth,"locus YCR088W, strain abp1, hits give low values",1
same,normalized growth,"locus YDL005C, strain med2, hits give low values",1.01
same,normalized growth,"locus YDL035C, strain GPR1, hits give low values",1
same,normalized growth,"locus YDL040C, strain nat1, hits give low values",1.06
same,normalized growth,"locus YDL074C, strain BRE1, hits give low values",1.04
same,normalized growth,"locus YDL101C, strain DUN1, hits give low values",1.02
same,normalized growth,"locus YDL134C, strain PPH21, hits give low values",1.03
same,normalized growth,"locus YDL185W, strain tfp1, hits give low values",1.01
same,normalized growth,"locus YDL192W, strain arf1, hits give low values",1.05
same,normalized growth,"locus YDR001C, strain nth1, hits give low values",1.01
same,normalized growth,"locus YDR069C, strain doa4, hits give low values",0.985
same,normalized growth,"locus YDR101C, strain arx1, hits give low values",1.03
same,normalized growth,"locus YDR137W, strain rgp1, hits give low values",1.16 [resistant] (active)
same,normalized growth,"locus YDR159W, strain sac3, hits give low values",1.1
same,normalized growth,"locus YDR162C, strain NBP2, hits give low values",1.04
same,normalized growth,"locus YDR195W, strain ref2",0.955
same,normalized growth,"locus YDR297W, strain sur2, hits give low values",1
same,normalized growth,"locus YDR318W, strain mcm21, hits give low values",1.01
same,normalized growth,"locus YDR334W, strain swr1, hits give low values",1
same,normalized growth,"locus YDR335W, strain msn5, hits give low values",1.01
same,normalized growth,"locus YDR388W, hits give low values",1.01
same,normalized growth,"locus YDR392W, strain spt3, hits give low values",1.02
same,normalized growth,"locus YDR502C, strain sam2, hits give low values",1
same,normalized growth,"locus YEL003W, strain gim4, hits give low values",0.99
same,normalized growth,"locus YEL037C, strain rad23, hits give low values",1.04
same,normalized growth,"locus YEL061C, strain CIN8 (second series), hits give low values",1
same,normalized growth,"locus YEL061C, strain CIN8, hits give low values",1.02
same,normalized growth,"locus YER015W, strain faa2, hits give low values",1
same,normalized growth,"locus YER016W, strain bim1, hits give low values",1.17 [resistant] (active)
same,normalized growth,"locus YER110C, hits give low values",0.995
same,normalized growth,"locus YER111C, strain swi4, hits give low values",1.04
same,normalized growth,"locus YER155C, strain BEM2 (second series), hits give low values",0.967
same,normalized growth,"locus YER155C, strain BEM2, hits give low values",1.03
same,normalized growth,"locus YER167W, strain BCK2, hits give low values",1.01
same,normalized growth,"locus YFR010W, strain ubp6, hits give low values",1.02
same,normalized growth,"locus YGL078C, strain dbp3, hits give low values",1
same,normalized growth,"locus YGL086W, strain mad1, hits give low values",1.02
same,normalized growth,"locus YGL167C, strain pmr1, hits give low values",1.02
same,normalized growth,"locus YGL173C, strain kem1, hits give low values",0.991
same,normalized growth,"locus YGL227W, strain vid30, hits give low values",1
same,normalized growth,"locus YGL240W, strain doc1, hits give low values",0.99
same,normalized growth,"locus YGL248W, strain PDE1, hits give low values",1.03
same,normalized growth,"locus YGL253W, strain hxk2, hits give low values",1.03
same,normalized growth,"locus YGR078C, strain PAC10, hits give low values",1.03
same,normalized growth,"locus YGR135W, strain pre9, hits give low values",0.993
same,normalized growth,"locus YGR229C, strain SMI1, hits give low values",1.08
same,normalized growth,"locus YGR252W, strain gcn5, hits give low values",1.07
same,normalized growth,"locus YHR013C, strain ard1, hits give low values",1.06
same,normalized growth,"locus YHR027C, strain rpn1, hits give low values",1.01
same,normalized growth,"locus YHR030C, strain SLT2, hits give low values",1.03 and 1.01
same,normalized growth,"locus YHR079C, strain IRE1 (second series), hits give low values",0.998
same,normalized growth,"locus YHR079C, strain IRE1, hits give low values",0.999
same,normalized growth,"locus YHR094C, strain hxt1, hits give low values",1.14 [resistant] (active)
same,normalized growth,"locus YHR129C, strain ARP1, hits give low values",1.03
same,normalized growth,"locus YHR142W, strain chs7, hits give low values",1.06
same,normalized growth,"locus YHR200W, strain rpn10, hits give low values",0.988
same,normalized growth,"locus YIL066C, strain RNR3, hits give low values",1.04
same,normalized growth,"locus YIL073C, strain SPO22, hits give low values",1.05
same,normalized growth,"locus YIL125W, strain kgd1, hits give low values",0.992
same,normalized growth,"locus YIR030C, strain dcg1, hits give low values",1.18 [resistant] (active)
same,normalized growth,"locus YJL092W, strain hpr5, hits give low values",1.01
same,normalized growth,"locus YJL095W, strain BCK1 (second series), hits give low values",1.03
same,normalized growth,"locus YJL095W, strain BCK1, hits give low values",1.06 and 1.01
same,normalized growth,"locus YJL115W, strain asf1, hits give low values",1.03
same,normalized growth,"locus YJL129C, strain trk1, hits give low values",1.03
same,normalized growth,"locus YJL134W, strain LCB3, hits give low values",1.02
same,normalized growth,"locus YJL154C, strain vps35, hits give low values",1
same,normalized growth,"locus YJL164C, strain tpk1, hits give low values",1.01
same,normalized growth,"locus YJL166W, strain qcr8, hits give low values",1.01
same,normalized growth,"locus YJL187C, strain SWE1 (second series), hits give low values",1.01
same,normalized growth,"locus YJL187C, strain SWE1, hits give low values",0.996
